In ChEMBL document CHEMBL1961873, “Compounds: GSK PKIS; Assays: Nanosyn kinase panel” (2012) one finds inhibition data, which are given here for 7 molecules.

SMILES strings stand for the structures. “And” between values parts separate entries of the source, which are not always exact repeats. Equal entries are not always repeated.

The subject of assay [1] is Tyrosine-protein kinase ABL1 (Homo sapiens), P00519 [T315I]. As to conditions: at 1 µM.
Assay [2] has as its system Tyrosine-protein kinase ABL1 (Homo sapiens), P00519 [Y253F]. The conditions noted are these: at 0.1 µM.
Assay [3] shares this test system. The conditions noted are these: at 1 µM.
In assay [4] the target is Tyrosine-protein kinase ABL1 (Homo sapiens) (UniProt P00519). The conditions noted are these: at 0.1 µM.
Assay [5] has the same target. As to conditions: at 1 µM.
Assay [6] addresses ALK tyrosine kinase receptor (Homo sapiens) (UniProt Q9UM73). The conditions noted are these: at 0.1 µM.
Assay [7] shares this target. The conditions noted are these: at 1 µM.
The target in assay [8] is Tyrosine-protein kinase ABL2 (Homo sapiens) (UniProt P42684). As to conditions: at 0.1 µM.
Assay [9] has the same target. The conditions noted are these: at 1 µM.
In assay [10] the target is Tyrosine-protein kinase receptor UFO (Homo sapiens) (UniProt P30530). As to conditions: at 0.1 µM.
Tyrosine-protein kinase receptor UFO (Homo sapiens), sequence (P30530 whole entry): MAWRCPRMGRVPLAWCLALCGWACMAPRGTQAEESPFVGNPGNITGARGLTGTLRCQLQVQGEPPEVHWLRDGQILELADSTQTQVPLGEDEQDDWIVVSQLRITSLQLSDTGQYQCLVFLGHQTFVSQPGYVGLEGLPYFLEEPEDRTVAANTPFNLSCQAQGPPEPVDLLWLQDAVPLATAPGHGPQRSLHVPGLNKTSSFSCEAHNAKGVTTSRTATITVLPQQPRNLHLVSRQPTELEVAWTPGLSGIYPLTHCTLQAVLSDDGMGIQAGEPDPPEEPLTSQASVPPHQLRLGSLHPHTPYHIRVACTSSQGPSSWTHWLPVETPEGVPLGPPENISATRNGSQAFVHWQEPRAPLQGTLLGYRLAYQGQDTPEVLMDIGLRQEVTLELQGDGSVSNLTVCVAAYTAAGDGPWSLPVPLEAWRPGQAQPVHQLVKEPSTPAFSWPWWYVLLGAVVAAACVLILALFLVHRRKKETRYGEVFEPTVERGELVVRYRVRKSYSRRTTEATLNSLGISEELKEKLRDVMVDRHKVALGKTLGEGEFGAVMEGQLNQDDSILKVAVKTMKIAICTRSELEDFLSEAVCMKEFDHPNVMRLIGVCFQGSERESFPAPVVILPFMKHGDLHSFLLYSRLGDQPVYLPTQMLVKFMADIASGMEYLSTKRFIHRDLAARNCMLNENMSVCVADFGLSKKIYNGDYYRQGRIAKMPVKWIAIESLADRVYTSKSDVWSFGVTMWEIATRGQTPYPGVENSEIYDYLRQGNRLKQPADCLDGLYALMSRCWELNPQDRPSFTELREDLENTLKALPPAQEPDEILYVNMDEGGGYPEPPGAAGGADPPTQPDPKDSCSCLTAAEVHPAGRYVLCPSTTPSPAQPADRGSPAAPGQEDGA
Assay [11] has the same target. The conditions noted are these: at 1 µM.
Assay [12] has as its target Tyrosine-protein kinase Blk (Homo sapiens) (UniProt P51451). As to conditions: at 0.1 µM.
For assay [13] the target is unchanged. The conditions noted are these: at 1 µM.
Assay [14] concerns the target T1, Cytoplasmic tyrosine-protein kinase BMX (Homo sapiens) (UniProt P51813).
T1 sequence (whole entry): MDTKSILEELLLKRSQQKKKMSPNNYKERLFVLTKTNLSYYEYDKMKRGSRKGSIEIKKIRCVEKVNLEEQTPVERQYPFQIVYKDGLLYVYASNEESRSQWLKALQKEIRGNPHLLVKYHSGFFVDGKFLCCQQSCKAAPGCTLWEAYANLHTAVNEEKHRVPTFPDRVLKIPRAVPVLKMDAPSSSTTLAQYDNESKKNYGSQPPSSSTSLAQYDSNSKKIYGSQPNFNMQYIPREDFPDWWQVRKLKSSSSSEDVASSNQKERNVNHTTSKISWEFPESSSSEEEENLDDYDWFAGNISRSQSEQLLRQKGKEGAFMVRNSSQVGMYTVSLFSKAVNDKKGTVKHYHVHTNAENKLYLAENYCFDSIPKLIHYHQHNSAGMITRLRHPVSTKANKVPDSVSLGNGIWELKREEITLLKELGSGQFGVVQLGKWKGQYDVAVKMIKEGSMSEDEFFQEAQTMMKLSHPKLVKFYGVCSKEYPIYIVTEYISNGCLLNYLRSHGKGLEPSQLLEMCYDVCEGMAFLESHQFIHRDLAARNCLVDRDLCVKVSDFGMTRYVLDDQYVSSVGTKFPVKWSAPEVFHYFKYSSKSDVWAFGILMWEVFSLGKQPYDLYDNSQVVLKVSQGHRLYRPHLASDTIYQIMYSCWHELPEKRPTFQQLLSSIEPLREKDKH
As to conditions: at 0.1 µM.

Assay [15] deals with T1, Cytoplasmic tyrosine-protein kinase BMX (Homo sapiens). As to conditions: at 1 µM.
Assay [16] addresses Protein-tyrosine kinase 6 (Homo sapiens) (UniProt Q13882). As to conditions: at 0.1 µM.
Assay [17] has the same target. The conditions noted are these: at 1 µM.
Assay [18] addresses Tyrosine-protein kinase BTK (Homo sapiens) (UniProt Q06187). The conditions noted are these: at 0.1 µM.
Assay [19] shares this target. The conditions noted are these: at 1 µM.
The target in assay [20] is Tyrosine-protein kinase CSK (Homo sapiens) (UniProt P41240). The conditions noted are these: at 0.1 µM.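 Note: value given is the averaged percent inhibition of CSK kinase activity, from the GSK PKIS kinase inhibitor set screening panel.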
Tyrosine-protein kinase CSK (Homo sapiens), sequence (P41240 2-450 limits assumed): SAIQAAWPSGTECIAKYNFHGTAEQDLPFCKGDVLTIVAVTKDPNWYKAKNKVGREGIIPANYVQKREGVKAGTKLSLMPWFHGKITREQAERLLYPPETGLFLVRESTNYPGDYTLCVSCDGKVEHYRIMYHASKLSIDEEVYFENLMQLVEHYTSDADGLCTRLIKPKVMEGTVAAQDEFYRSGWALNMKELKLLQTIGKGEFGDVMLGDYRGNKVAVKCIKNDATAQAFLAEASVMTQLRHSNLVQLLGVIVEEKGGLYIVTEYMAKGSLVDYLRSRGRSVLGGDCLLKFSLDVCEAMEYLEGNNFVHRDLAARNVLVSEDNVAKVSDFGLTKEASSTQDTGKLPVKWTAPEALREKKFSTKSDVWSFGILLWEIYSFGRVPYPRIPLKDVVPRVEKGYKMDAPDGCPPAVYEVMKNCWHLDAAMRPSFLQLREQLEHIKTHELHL

ALK tyrosine kinase receptor (Homo sapiens), sequence (Q9UM73 19-1620 limits assumed): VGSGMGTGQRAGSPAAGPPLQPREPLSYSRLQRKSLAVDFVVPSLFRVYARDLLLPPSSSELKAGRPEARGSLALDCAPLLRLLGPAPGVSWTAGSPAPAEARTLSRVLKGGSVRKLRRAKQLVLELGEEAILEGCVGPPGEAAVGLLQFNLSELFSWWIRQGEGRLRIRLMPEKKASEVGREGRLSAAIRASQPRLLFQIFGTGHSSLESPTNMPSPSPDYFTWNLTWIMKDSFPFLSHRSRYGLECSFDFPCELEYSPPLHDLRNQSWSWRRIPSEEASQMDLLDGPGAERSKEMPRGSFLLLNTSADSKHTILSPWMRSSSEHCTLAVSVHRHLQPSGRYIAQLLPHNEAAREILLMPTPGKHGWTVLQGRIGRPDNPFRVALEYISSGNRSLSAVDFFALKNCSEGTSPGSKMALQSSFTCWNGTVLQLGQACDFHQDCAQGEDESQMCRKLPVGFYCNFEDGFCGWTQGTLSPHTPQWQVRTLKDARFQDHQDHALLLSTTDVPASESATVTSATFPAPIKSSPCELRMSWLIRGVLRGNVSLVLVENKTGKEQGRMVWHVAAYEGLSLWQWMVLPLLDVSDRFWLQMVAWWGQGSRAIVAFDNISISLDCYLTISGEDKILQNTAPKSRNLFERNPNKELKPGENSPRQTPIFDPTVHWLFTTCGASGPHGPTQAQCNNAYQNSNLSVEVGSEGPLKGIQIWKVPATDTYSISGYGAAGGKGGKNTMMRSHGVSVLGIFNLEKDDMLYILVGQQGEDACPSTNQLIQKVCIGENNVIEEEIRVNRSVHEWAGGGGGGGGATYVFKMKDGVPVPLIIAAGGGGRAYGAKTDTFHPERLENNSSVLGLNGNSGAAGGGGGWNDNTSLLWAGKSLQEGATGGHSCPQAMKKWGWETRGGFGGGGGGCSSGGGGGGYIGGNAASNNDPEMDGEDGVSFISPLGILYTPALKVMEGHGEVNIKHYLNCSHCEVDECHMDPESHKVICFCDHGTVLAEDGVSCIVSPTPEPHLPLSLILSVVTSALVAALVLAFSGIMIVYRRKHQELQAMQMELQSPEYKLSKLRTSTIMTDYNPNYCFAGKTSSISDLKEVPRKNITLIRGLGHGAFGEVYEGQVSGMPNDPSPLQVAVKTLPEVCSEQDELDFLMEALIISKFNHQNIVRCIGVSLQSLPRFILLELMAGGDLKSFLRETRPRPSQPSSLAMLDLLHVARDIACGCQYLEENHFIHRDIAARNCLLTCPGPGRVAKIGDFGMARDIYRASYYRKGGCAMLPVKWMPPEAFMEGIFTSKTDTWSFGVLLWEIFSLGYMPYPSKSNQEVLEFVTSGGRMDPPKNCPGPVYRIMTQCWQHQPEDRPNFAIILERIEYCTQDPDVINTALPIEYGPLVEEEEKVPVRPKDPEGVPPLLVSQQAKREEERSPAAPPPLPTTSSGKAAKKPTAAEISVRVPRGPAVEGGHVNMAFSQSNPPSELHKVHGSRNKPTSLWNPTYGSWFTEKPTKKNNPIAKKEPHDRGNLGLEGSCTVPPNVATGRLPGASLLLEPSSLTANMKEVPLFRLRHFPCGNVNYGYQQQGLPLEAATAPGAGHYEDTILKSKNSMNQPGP
Tyrosine-protein kinase BTK (Homo sapiens), sequence (Q06187 whole entry): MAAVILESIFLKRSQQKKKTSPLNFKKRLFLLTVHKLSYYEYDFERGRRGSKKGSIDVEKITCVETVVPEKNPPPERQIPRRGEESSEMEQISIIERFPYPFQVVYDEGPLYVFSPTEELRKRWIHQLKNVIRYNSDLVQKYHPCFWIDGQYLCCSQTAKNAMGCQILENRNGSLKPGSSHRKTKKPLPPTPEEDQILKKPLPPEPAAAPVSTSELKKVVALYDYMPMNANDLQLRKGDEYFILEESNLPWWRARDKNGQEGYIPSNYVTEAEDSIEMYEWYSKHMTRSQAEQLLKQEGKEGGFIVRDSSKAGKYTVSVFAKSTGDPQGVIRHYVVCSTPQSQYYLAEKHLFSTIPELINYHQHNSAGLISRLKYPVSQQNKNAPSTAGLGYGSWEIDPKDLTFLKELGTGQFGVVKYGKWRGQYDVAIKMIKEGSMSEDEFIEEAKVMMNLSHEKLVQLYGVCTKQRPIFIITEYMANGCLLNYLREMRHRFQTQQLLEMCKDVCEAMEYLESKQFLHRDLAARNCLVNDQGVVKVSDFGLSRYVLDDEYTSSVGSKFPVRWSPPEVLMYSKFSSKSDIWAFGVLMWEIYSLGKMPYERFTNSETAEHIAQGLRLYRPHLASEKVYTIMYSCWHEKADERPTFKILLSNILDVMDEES
Tyrosine-protein kinase Blk (Homo sapiens), sequence (P51451 2-505 limits assumed): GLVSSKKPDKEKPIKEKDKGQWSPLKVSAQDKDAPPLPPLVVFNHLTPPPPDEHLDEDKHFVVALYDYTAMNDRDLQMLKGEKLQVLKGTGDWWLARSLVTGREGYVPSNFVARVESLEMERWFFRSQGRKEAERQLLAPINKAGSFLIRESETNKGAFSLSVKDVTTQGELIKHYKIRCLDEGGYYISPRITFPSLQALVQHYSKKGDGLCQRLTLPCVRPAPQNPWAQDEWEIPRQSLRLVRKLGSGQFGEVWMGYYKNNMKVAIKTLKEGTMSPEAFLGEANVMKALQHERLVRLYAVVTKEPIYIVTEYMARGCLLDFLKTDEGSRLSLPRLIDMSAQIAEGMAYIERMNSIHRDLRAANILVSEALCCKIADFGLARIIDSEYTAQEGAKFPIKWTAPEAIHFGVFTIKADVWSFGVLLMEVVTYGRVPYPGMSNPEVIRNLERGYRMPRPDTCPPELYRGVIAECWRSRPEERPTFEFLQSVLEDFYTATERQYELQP
Protein-tyrosine kinase 6 (Homo sapiens), sequence (Q13882 whole entry, looked up): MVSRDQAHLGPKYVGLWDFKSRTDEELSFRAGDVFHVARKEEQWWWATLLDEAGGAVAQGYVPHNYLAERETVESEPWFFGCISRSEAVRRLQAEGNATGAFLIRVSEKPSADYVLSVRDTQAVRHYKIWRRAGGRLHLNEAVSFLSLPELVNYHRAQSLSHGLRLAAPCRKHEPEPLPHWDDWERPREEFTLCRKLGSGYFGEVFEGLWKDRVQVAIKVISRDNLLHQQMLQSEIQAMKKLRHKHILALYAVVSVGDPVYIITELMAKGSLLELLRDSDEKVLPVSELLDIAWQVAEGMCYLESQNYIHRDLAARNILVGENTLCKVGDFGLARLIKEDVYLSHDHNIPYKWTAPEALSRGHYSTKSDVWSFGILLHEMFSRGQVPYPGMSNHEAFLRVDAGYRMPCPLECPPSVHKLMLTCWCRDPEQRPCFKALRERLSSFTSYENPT

`CS(=O)(=O)Nc1ccc(-c2cc(-c3ccccc3)cc(C(N)=O)c2N)cc1`: the inhibition in assay [1] was determined as 0.72%; in assay [2], 1.53%; in assay [3], 2.93%; in assay [4] it was 3.02%; in assay [5], 7.08%; in assay [6], 0.29%. The inhibition is 2.13% in assay [7]; 2.05% in [8]; 7.11% in [9]; -4.02% in [10]; -0.04% in [11]; 0% in assay [12]. The inhibition in assay [13] was 4.17%; in assay [14], 1.21%; in [15], 0.72%; in assay [16] it was 0.76%; in assay [17], 3.55%; in assay [18], -2.25%. Also, the values for the inhibition in assay [19] and in [20] were -2.03% and 1.18%, respectively.

With `Nc1nccc(-c2c(-c3ccc(F)cc3)ncn2C2CCNCC2)n1`, the inhibition in [1] was 1.38% and 1.78%; in [2], -2.62% and 1.74%; in [3], 3.43% and 4.65%; in [4], -2.44% and 0.45%; in assay [5] it was 7.89% and 5.4%; in [6] it was -2.83% and 0.4%. In addition, the inhibition was -1.85% and 1.82% in [7]; -2.01% and -0.73% in [8]; 3% and 19.3% in [9]; 3.6% and 1.09% in assay [10]; 8.06% and 1.45% in [11]; -1.45% and 0.8% in [12]. The inhibition in [13] is -0.17% and 2.22%; in [14], 1.14% and -5.53%; in assay [15], -1.15% and 0.2%; in [16] it was -3.88% and 1.44%; in [17], 2.01% and 4.41%; in assay [18], -0.49% and -0.93%. For the same molecule, the inhibition was -0.59% and 0.22% in [19]; -4.42% and 4.09% in [20].

On to `Cc1cc(O)cc(C)c1/C=C/c1cncc(C(N)=O)c1`, for which the inhibition was found to be 7.26% in assay [1]; 27.8% in assay [2]; 73.6% in [3]; 15.1% in assay [4]; 66% in assay [5]; 3.62% in assay [6]. Moreover, the inhibition in [7] was 4.41%; in [8], 12.2%; in assay [9] it was 59.3%; in assay [10], -2.07%; in assay [11], -0.54%; in assay [12] it was 3.77%. Further, the inhibition was 23% in assay [13]; 5.58% in assay [14]; 37.5% in [15]; 22.2% in assay [16]; 72.8% in [17]; -0.17% in assay [18]. For the same molecule, the inhibition in assay [19] stood at 2.64%; in assay [20], 4.27%.

For `COc1ccccc1-c1cc(/C=C2\C(=O)Nc3ncc(Br)cc32)cc(Br)c1O`, the inhibition in [1] amounted to 5.39%; in [2], 5.65%; in assay [3] it was 20%; in assay [4], 4.63%; in [5], 27.9%; in assay [6], 2.62%. Further, the inhibition in assay [7] was 6.47%; in [8] it was 3.44%; in assay [9], 15.1%; in assay [10], -9.46%; in assay [11], -1.51%; in [12], 2.49%. Moreover, the inhibition in assay [13] turned out to be 10.7%; in [14], 0.75%; in assay [15], 6.48%; in assay [16], 5.88%; in assay [17], 3.92%; in [18] it was 1.5%. For the same molecule, the inhibition turned out to be 2.07% in assay [19] and 3.21% in [20].

Consider `CCCNc1cccc(-n2ncc3c(N/N=C/c4ccncc4)ncnc32)c1`, for which the inhibition in assay [1] turned out to be 85.8%; in [2], 42.4%; in [3] it was 86.2%; in [4], 24.3%; in [5] it was 75.3%; in assay [6] it was 0.42%. In addition, the inhibition came out at 3.35% in assay [7]; 11.6% in assay [8]; 61.9% in assay [9]; 2.01% in assay [10]; 13.2% in assay [11]; 14.2% in [12]. Also, the inhibition in assay [13] worked out at 62.9%; in [14], 1.67%; in assay [15], 13.4%; in [16] it was 8.53%; in assay [17], 51%; in [18], 1.43%. Besides, the inhibition is 4.2% in assay [19] and 2.59% in assay [20].

As to `O=C(O[C@H]1CN[C@H](C#Cc2cc3ncnc(Nc4ccc5c(ccn5Cc5cc(F)ccc5F)c4)c3s2)C1)N1CCOCC1`, the inhibition worked out at 3.69% in [1]; 2.24% in assay [2]; 4.4% in [3]; 3.14% in [4]; 3.38% in assay [5]; 4.15% in [6]. The inhibition was 4.73% in [7]; 1.18% in [8]; 1.47% in [9]; -7.4% in assay [10]; -5.54% in assay [11]; 2.36% in assay [12]. Moreover, the inhibition in [13] is 8.13%; in assay [14], 4.47%; in [15], 4.96%; in assay [16], 3.43%; in assay [17], 4.9%; in assay [18] it was 0.02%. Moreover, the results for the inhibition in [19] and in [20] were 2.23% and 3.21%, respectively.

As for `O=C(O[C@H]1CN[C@H](C#Cc2cc3ncnc(Nc4ccc(OCc5cccc(F)c5)c(Cl)c4)c3s2)C1)N1CCOCC1`, the inhibition in [1] was 6.54%; in assay [2], 2.93%; in assay [3], 5.78%; in assay [4], 1.93%; in assay [5], 3.32%; in [6], 7.04%. Moreover, the inhibition in assay [7] was 6.43%; in assay [8] it was 0.82%; in assay [9] it was 0.68%; in assay [10] it was -7.05%; in assay [11], -9.27%; in [12], 3.99%. The inhibition in assay [13] was 1.91%; in assay [14], -1.21%; in assay [15], 3.25%; in assay [16], 5.25%; in [17], 9.3%; in [18], 0.42%. The figures for the inhibition in assay [19] and in assay [20] were -0.33% and 7.67%, respectively.

The inhibition is the change of the read-out against control, counted positive when it falls.
